Where “and” joins values, the source holds several entries; their conditions need not be identical. Equal entries are not always repeated. Structures can show the parent of a compound that is named as a salt.
Key:
Test in all cases: cell viability relative to vehicle control; higher = less cytotoxic
Conditions in all cases: 10 µM
[1] = test system: K562
How it was run: (§1)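 Each screen used CRISPR-edited mutant and wild-type clones from four leukaemia lines. Compounds were acoustically dispensed at a single 10 µM dose, and CellTiter-Glo luminescence was read after 48 h with the supernatant first removed. Viability was analysed in Genedata Screener and given as percent of the on-plate vehicle control.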

[2] = test system: MARIMO
How it was run: as §1

[3] = test system: MOLM14
How it was run: as §1

[4] = test system: OCI-AML2
How it was run: as §1

| SMILES | cell viability ([1]; SRSF2 genotype: SRSF2 P95H/wt) | cell viability ([1]; SRSF2 genotype: SRSF2 wt/wt) | cell viability ([2]; SRSF2 genotype: SRSF2 P95H/wt) | cell viability ([2]; SRSF2 genotype: SRSF2 wt/wt) | cell viability ([3]; SRSF2 genotype: SRSF2 P95H/wt) | cell viability ([3]; SRSF2 genotype: SRSF2 wt/wt) | cell viability ([4]; SRSF2 genotype: P95H/wt) | cell viability ([4]; SRSF2 genotype: wt/wt) |
| --- | --- | --- | --- | --- | --- | --- | --- | --- |
| O=C(O)CCCC[C@@H]1SC[C@@H]2NC(=O)N[C@@H]21 [Biotin (Vitamin B7)] | 101% and 100% | 96.3% | 104% | 103% | 102% | 108% | 102% | 99.2% |
| COc1ccccc1 [Anisole] | 96.8% and 90.2% | 102% | 98.6% | 101% | 94.6% | 101% | 99.5% | 110% |
| Cc1c(C(=O)N2CCOc3ccc(-c4ccc(N)nc4)cc3C2)ccc(S(C)(=O)=O)c1F | 84.6% and 89.8% | 84.4% | 81.4% | 76.9% | 71.2% | 63.6% | 70% | 67.8% |
| C[C@@H](c1nc(-c2ccc(C#N)cc2)cs1)[C@](O)(Cn1cncn1)c1cc(F)ccc1F [Isavuconazole] | 45.7% and 47.6% | 48.5% | 39.3% | 33% | 44.8% | 26% | 38.7% | 28% |
| Cc1cc(OCc2nnc(SC3CCCC3)n2-c2cccnc2)ccc1-c1ccc(S(C)(=O)=O)cc1 | 0.65% and 0.74% | 1.74% | 0.85% | 1.72% | 0.25% | 0.26% | 0.24% | 0.79% |
| CCOP(=O)(OCC)C(=Cc1cc(C(C)(C)C)c(O)c(C(C)(C)C)c1)P(=O)(OCC)OCC | 77.8% and 87.5% | 84.6% | 90.4% | 93% | 88.8% | 71.6% | 90.9% | 97% |
| O=C(Cc1ccccc1)Nc1nnc(CCSCCc2nnc(NC(=O)Cc3ccccc3)s2)s1 | 81.3% and 83.7% | 88.7% | 75.9% | 72.4% | 82.9% | 91.2% | 68.5% | 78.7% |
| O=C1NC(=O)C(c2ccccc2[N+](=O)[O-])=C1Nc1ccc(O)c(Cl)c1 | 107% and 104% | 104% | 98.5% | 91.9% | 90.7% | 107% | 122% | 120% |
| CC(C)OC(=O)[C@H](C)N[P@](=O)(OC[C@H]1O[C@@H](n2ccc(=O)[nH]c2=O)[C@](C)(F)[C@@H]1O)Oc1ccccc1 [Sofosbuvir(PSI-7977)] | 103% and 102% | 95.8% | 98.3% | 111% | 102% | 107% | 94% | 107% |
| CC1(C)CC[C@]2(C(=O)O)CC[C@]3(C)C(=CC[C@@H]4[C@@]5(C)CC[C@H](O)C(C)(C)[C@@H]5CC[C@]43C)[C@@H]2C1 [Oleanolic Acid (Caryophyllin)] | 96.5% and 91.2% | 87.9% | 80.7% | 82.8% | 85.6% | 94.7% | 66.8% | 82.7% |
| CC1=C(/C=C/C(C)=C/C=C/C(C)=C/C=C/C=C(C)/C=C/C=C(C)/C=C/C2=C(C)CCCC2(C)C)C(C)(C)CCC1 [Beta Carotene] | 100% and 103% | 92% | 93.3% | 101% | 93.8% | 98% | 98.3% | 105% |
| CN(C)CC/C=C1/c2ccccc2Sc2ccc(Cl)cc21 [Chlorprothixene] | 80.1% and 80.7% | 87.8% | 78.3% | 76.7% | 66.2% | 82.1% | 66.6% | 68.2% |
| CCCCOC(=O)c1ccccc1Nc1cccc(C(F)(F)F)c1 [Ufenamate] | 101% and 100% | 99.2% | 93% | 102% | 103% | 109% | 110% | 110% |
| Cn1cc(C(=O)[C@@H]2CCc3[nH]cnc3C2)c2ccccc21 [Ramosetron Hydrochloride] | 92.3% and 92.8% | 81.9% | 91.2% | 94.8% | 96.2% | 94.1% | 92.2% | 89.9% |
| COc1ccccc1N1CCN(CC(O)COc2cccc3ccccc23)CC1 (configuration not stated) [Naftopidil Dihydrochloride] | 75.2% and 86.7% | 72.6% | 57% | 65.2% | 58.4% | 60.1% | 71.4% | 74.5% |
| COc1ccc2cc1Oc1ccc(cc1)C[C@H]1c3cc(c(OC)cc3CCN1C)Oc1c(O)c(OC)cc3c1[C@H](C2)N(C)CC3 [(+)-Fangchinoline] | 4.1% and 4.98% | 3.92% | 12.2% | 1.33% | 0.71% | 0.57% | 0.52% | 0.71% |
| CS(=O)(=O)Nc1ccc([N+](=O)[O-])cc1Oc1ccccc1 [Nimesulide] | 105% and 109% | 99.8% | 102% | 108% | 109% | 103% | 101% | 110% |
| O=S(=O)(N=Cc1c(O)ccc2ccccc12)c1cccs1 | 100% and 99.8% | 95.2% | 100% | 97.3% | 100% | 99% | 101% | 103% |
| C=C1C(=O)O[C@@H]2/C=C(\C)CC/C=C(\C)CC[C@@H]12 [Costunolide] | 23.8% and 32% | 41.4% | 25.3% | 17.8% | 3.29% | 5.5% | 2.25% | 7.11% |
| Cc1nc(=O)c2cc(CN(C)c3ccc(C(=O)N[C@@H](CCC(=O)O)C(=O)O)s3)ccc2[nH]1 [Raltitrexed (Tomudex)] | 94.9% and 108% | 58.7% | 94.3% | 105% | 104% | 80.6% | 106% | 118% |
| CCc1cc(Nc2nc(-c3ccc(-n4cnc(C)c4)c(F)c3)cs2)c(C)cc1C | 96% and 99.5% | 91.5% | 93.8% | 101% | 96.6% | 93.9% | 94.2% | 91.9% |
| O=C(NCCCNc1nc(Nc2cccc(NC(=O)N3CCCC3)c2)ncc1I)c1cccs1 | 62.4% and 86.2% | 74.4% | 56.6% | 56.7% | 11.1% | 6.15% | 12.4% | 20.6% |

| SMILES | cell viability ([1]; SRSF2 genotype: SRSF2 P95H/wt) | cell viability ([1]; SRSF2 genotype: SRSF2 wt/wt) | cell viability ([2]; SRSF2 genotype: SRSF2 P95H/wt) | cell viability ([2]; SRSF2 genotype: SRSF2 wt/wt) | cell viability ([3]; SRSF2 genotype: SRSF2 P95H/wt) | cell viability ([3]; SRSF2 genotype: SRSF2 wt/wt) | cell viability ([4]; SRSF2 genotype: P95H/wt) | cell viability ([4]; SRSF2 genotype: wt/wt) |
| --- | --- | --- | --- | --- | --- | --- | --- | --- |
| CC(C)(CNC(=O)c1cccc(-c2noc(C(F)(F)F)n2)c1)c1coc(-c2ccccc2)n1 | 89.2% and 87.4% | 94.5% | 82.1% | 82.6% | 91% | 96% | 52.5% | 67.2% |
| Nc1cccc(-c2cc3c(Oc4cccc(O)c4)ncnc3[nH]2)c1 | 28.4% and 39.8% | 27.7% | 84.4% | 94.5% | 37.8% | 35.5% | 53.4% | 53.3% |
| O=c1oc2cc(O)ccc2c2ccc(O)cc12 [S5312 Urolithin A.cdx] | 98.3% and 101% | 106% | 99.9% | 98.3% | 97.4% | 105% | 89% | 94.5% |
| Nc1cc(C(F)(F)F)c(-c2cc(N3CCOCC3)nc(N3CCOCC3)n2)cn1 | 30.2% and 37.9% | 31.9% | 23.2% | 20.3% | 11.9% | 11% | 11.6% | 15.7% |
| O=C(O)CC[C@H]1CC[C@@](c2cc(F)ccc2F)(S(=O)(=O)c2ccc(Cl)cc2)CC1 | 102% and 101% | 97.9% | 91.6% | 92.1% | 98.3% | 99.2% | 102% | 97% |
| Cc1[nH]c(/C=C2\C(=O)Nc3ccccc32)c(C)c1CCC(=O)O [Orantinib (TSU-68, SU6668)] | 98.7% and 95.2% | 95.5% | 96.3% | 103% | 82% | 89.2% | 75.2% | 84.2% |
| COC(=O)CNC(=O)C(=O)OC | 93% and 96.6% | 96.3% | 89.1% | 90.8% | 92.6% | 94.5% | 56.9% | 64.9% |
| CC1=C(C(=O)OC2CCCCC2)C(c2ccc([N+](=O)[O-])cc2)C2=C(CC(C)(C)CC2=O)N1 (configuration not stated) | 30.9% and 13.9% | 47.4% | 84.3% | 66% | 10.5% | 13.7% | 52.6% | 43.5% |
| CC(C)(O[C@@H]1O[C@H](CO)[C@@H](O)[C@H](O)[C@H]1O)[C@H]1Cc2cc3ccc(=O)oc3cc2O1 [Nodakenin] | 101% and 107% | 109% | 98.7% | 101% | 110% | 100% | 106% | 103% |
| CCCCCCCCCCCCCCCCO [1-Hexadecanol] | 102% and 92.5% | 98.6% | 100% | 109% | 101% | 103% | 94.5% | 116% |
| CC(=O)O[C@@]12CO[C@@H]1C[C@H](O)[C@@]1(C)C(=O)[C@H](O)C3=C(C)[C@@H](OC(=O)[C@H](O)[C@@H](NC(=O)OC(C)(C)C)c4ccccc4)C[C@@](O)([C@@H](OC(=O)c4ccccc4)[C@H]21)C3(C)C [Docetaxel (Taxotere)] | 25.3% and 36.8% | 34.7% | 6.89% | 5.5% | 7.8% | 4.57% | 7.58% | 13.3% |
| CCCN(CCc1cccs1)[C@H]1CCc2c(O)cccc2C1 [Rotigotine] | 99.3% and 105% | 104% | 89.7% | 105% | 93.8% | 101% | 107% | 92.3% |
| CC1OC(OC2C(OC3CCC4(C)C(CCC5(C)C4CC=C4C6CC(C)(C)CCC6(C(=O)OC6OC(COC7OC(CO)C(O)C(O)C7O)C(O)C(O)C6O)CCC45C)C3(C)CO)OCC(O)C2O)C(O)C(OC2OC(CO)C(O)C(O)C2O)C1O (configuration not stated) [Macranthoidin A] | 99.3% and 97.9% | 100% | 100% | 102% | 102% | 96.6% | 98% | 105% |
| O=c1c(O)c(-c2ccc(O)cc2)oc2cc(O)cc(O)c12 [Kaempferol] | 96.1% and 106% | 108% | 98.1% | 117% | 57.4% | 68% | 81.7% | 67.5% |
| COC(=O)C1=CO[C@@H](O[C@@H]2O[C@H](CO)[C@@H](O)[C@H](O)[C@H]2O)[C@H]2[C@@H]1C(=O)C[C@@H]2C [Verbenalin] | 104% and 98.5% | 104% | 99.9% | 100% | 110% | 103% | 98.4% | 100% |
| O=C(O)c1c[nH]c2cc(Cl)c(-c3ccc(C4(O)CCC4)cc3)cc12 | 91.2% and 101% | 95.2% | 92.8% | 115% | 106% | 102% | 86.5% | 96.9% |
| CS(=O)(=O)c1cccc(CNc2nc(Nc3ccc4c(c3)CCC(=O)N4)ncc2C(F)(F)F)c1 | 77% and 90.4% | 98.3% | 49.7% | 48.8% | 8.16% | 5.1% | 9.56% | 16.9% |
| CCc1ccc(Cc2ccc3c(c2)[C@]2(OC3)O[C@H](CO)[C@@H](O)[C@H](O)[C@H]2O)cc1 [Tofogliflozin(CSG 452)] | 81.3% and 83.7% | 81.2% | 77.3% | 88.5% | 80.2% | 82.5% | 93.8% | 85.6% |
| COc1ccc(COc2ccc(Cc3cnc(N)nc3N)cc2OC)cc1 | 83.8% and 84% | 80% | 84% | 92.8% | 86.6% | 88.3% | 66% | 70.3% |
| COc1cc(CO)ccc1O [Vanillyl Alcohol] | 97.3% and 89.7% | 88.8% | 94.9% | 100% | 92.1% | 95.9% | 92.4% | 91.7% |
| C=C1[C@H](O)C[C@H]2[C@@H](/C=C(\C)C(=O)[C@@]3(O)C[C@H](C)[C@H](O)[C@@H]3[C@H]1O)C2(C)C | 98.1% and 92% | 99% | 93.7% | 100% | 99.8% | 98.1% | 93.9% | 101% |
| C[C@H]1O[C@@H](O[C@H]2CC[C@@]3(C)[C@@H](CC[C@]4(C)[C@@H]3C=C[C@]35OC[C@@]6(CCC(C)(C)C[C@H]63)[C@H](O)C[C@]54C)[C@]2(C)CO)[C@H](O)[C@@H](O[C@@H]2O[C@H](CO)[C@@H](O)[C@H](O)[C@H]2O)[C@H]1O [Saikosaponin D] | 6.69% and 0.65% | 0.4% | 14% | 3.54% | 0.86% | 0.86% | 10.2% | 12.9% |
